Test results taken from PubChem BioAssay (NCI).
Compounds without any hit were thinned out: in the full panel of roughly 83,000, 20% have a hit.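 Assay: single dose, 48 h. Readout: percent growth (0 = no net growth; negative = cell death). Active: <10.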 A number with no mark means an inactive call. The source made the active and inactive calls.

Columns and labels:
Test in all cases: NCI-60 one-dose screen, 48 h (100 = growth as untreated, 0 = no growth, -100 = all killed)
Settings in all cases: 10 µM unless noted
DU-145 prostate = tested on: DU-145 prostate
K-562 leukemia = tested on: K-562 leukemia
MALME-3M melanoma = tested on: MALME-3M melanoma
MDA-MB-231 breast = tested on: MDA-MB-231 breast
SF-268 CNS = tested on: SF-268 CNS
SF-539 CNS = tested on: SF-539 CNS
UACC-257 melanoma = tested on: UACC-257 melanoma
M14 melanoma = tested on: M14 melanoma
HCT-15 colon = tested on: HCT-15 colon
HT29 colon = tested on: HT29 colon
SNB-75 CNS = tested on: SNB-75 CNS
SNB-19 CNS = tested on: SNB-19 CNS
PC-3 prostate = tested on: PC-3 prostate
SK-MEL-5 melanoma = tested on: SK-MEL-5 melanoma
UACC-62 melanoma = tested on: UACC-62 melanoma
LOX IMVI melanoma = tested on: LOX IMVI melanoma
SK-MEL-28 melanoma = tested on: SK-MEL-28 melanoma
RXF 393 renal = tested on: RXF 393 renal
SF-295 CNS = tested on: SF-295 CNS
U251 CNS = tested on: U251 CNS

Structure (SMILES) | growth (DU-145 prostate) | growth (K-562 leukemia) | growth (MALME-3M melanoma) | growth (MDA-MB-231 breast) | growth (SF-268 CNS) | growth (SF-539 CNS) | growth (UACC-257 melanoma) | growth (M14 melanoma) | growth (HCT-15 colon) | growth (HT29 colon) | growth (SNB-75 CNS) | growth (SNB-19 CNS) | growth (PC-3 prostate) | growth (SK-MEL-5 melanoma) | growth (UACC-62 melanoma) | growth (LOX IMVI melanoma) | growth (SK-MEL-28 melanoma) | growth (RXF 393 renal) | growth (SF-295 CNS) | growth (U251 CNS)
CC(=O)OCC1OC(OC2=C(CC=C(Cl)Cl)C(=O)c3ccccc3C2=O)C(OC(C)=O)C(OC(C)=O)C1OC(C)=O (stereo not given) | 104% | -12.5% (active) | 51.6% | 69.5% | 88.8% | 90.5% | 94% | 110% | 56.9% | 90.8% | 71.1% | 99.3% | 47.4% | 66.3% | 86.1% | 39.9% | 91.4% |  |  | 
O=C(/C=C/c1ccc(B(O)O)cc1)/C=C/c1ccc(B(O)O)cc1 | 64.4% | 12.9% |  | 38.6% | 59.2% | 21.6% | 51.9% | 20.5% | 8.01% (active) | -8.22% (active) | 72.4% | 69% | 57.1% | 85.5% | 13% | -36.5% (active) | 86.7% | 10.2% | 89.8% | 
O=[N+]([O-])c1cccc(C2CC(c3ccccc3)=Nc3ccccc3S2)c1 (stereo not given) | 89.6% | 12.2% | 89.3% | 97.3% | 91.4% | 108% | 99.6% | 102% | 84.7% | 44.1% | 68.2% | 87.2% | 77.4% | 94.8% | 88.4% | 22.6% | 96.4% |  |  | 
O=C1C=CC(Nc2ccccc2[N+](=O)[O-])C1Nc1ccccc1[N+](=O)[O-] (stereo not given) | -69.1% (active) | 5.11% (active) | -89.7% (active) |  | 75.8% | -93.6% (active) | 28.7% | -68.9% (active) | -86.6% (active) | -32.3% (active) | 36.9% |  | 51.6% | 45% | -68.9% (active) | -97.3% (active) |  | -96.4% (active) | 67.5% | 72.4%
CCN(CC)CCCNc1cccc2c(SCc3ccccc3)ccnc12 | -22.8% (active) | -63% (active) | -84.3% (active) |  | 23.9% | 81.4% | 88.1% | -47.4% (active) | 81.1% | -33.1% (active) | 87.1% |  | 17.7% | 85.4% |  | 24% | 108% | 88.4% | 61% | 48.6%
COc1ccc2nc(NC(=O)c3cccnc3Nc3cc(OC)c(OC)c(OC)c3)sc2c1 | -56.1% (active) | 15.7% |  | -9.82% (active) | -73.1% (active) | -57.1% (active) | 49.9% | 48.4% | 56.3% | 11.9% | 14.1% | 26.4% |  | 15.5% | 57.2% | 37.1% | 24.1% | -39.2% (active) | 54.2% | 
N#Cc1ccc(NC(=O)Nc2ccc(Cc3ccc(NC(=O)Nc4ccc(C#N)cc4)cc3)cc2)cc1 | 40.5% | 11.5% | 27.5% |  | 44.5% | 50.7% | 26.3% | 37.2% | 25.9% | 52.5% | 83.3% |  | 23.3% | 10.5% | 14.2% | -67.6% (active) | 36.7% | 51.4% | 12.1% | 34.4%
CCN(CC)CC(C)(C)C(=O)/C=C/c1ccccc1 | 8.96% (active) | 6.77% (active) | 37.4% |  | 91.3% | 28.8% | 65.9% | 31.9% | 21.2% | 49% | 81.6% |  | 69% | 81.9% |  | -2.72% (active) | 67.8% | 30.3% | 87.6% | 86.4%
CCCCN(CCCC)CCC(C)(O)c1cc2ccccc2c2ccccc12 (stereo not given) | 75% | 15.7% | 30.7% |  | 57.3% | 103% | 82.8% | 90.7% | 82.2% | 39.7% | 106% |  | 47.5% | 102% |  | 45.7% | 121% | 87.8% | 79.8% | 86.3%
C=CCSc1nnc(-c2ccc(C(C)(C)C)cc2)n1-c1cccc(C(F)(F)F)c1 | 54.3% | 20.3% | 66.1% |  |  | 69.5% | 48.5% | 45.3% | 17.7% | 26.3% | 80.5% |  | 16.6% | 37.4% | 42.4% | 47.1% | 67.8% | 18.1% | 29.3% | 32.6%
COC(=O)[C@H](C(C)C)n1c(=O)c2cc(OC)c(OC)cc2c2cnc3[nH]ccc3c21 | 51.4% |  | 85.1% | 48% | 45.6% | 9.26% (active) | 78.7% | 76.1% | 41.3% | 45.5% | 13.2% | 77.7% | 29.2% | 58.8% | 22.3% | 28.2% |  | -0.674% (active) | 25.2% | 
CCCCCCCCCCCCN1CCCC(C)C1 (stereo not given) | 95.2% | 19.2% | 107% | 55.8% | 89.7% | 86.4% | 88.3% | 82.7% | 61.8% | 24% | 73.4% | 101% | 67.4% | 68.4% | 108% | 56.4% | 90% |  |  | 
O=[N+]([O-])c1c(F)cccc1Nc1cccc(F)c1 | 108% | 95.4% |  |  | 105% | 102% | 93.2% | 103% | 104% | 97.5% | 81.6% |  | 103% | 101% |  | 102% |  | 102% | 87% | 105%
O=C(NC(Cc1ccccc1)C(=O)CCl)OCc1ccccc1 (stereo not given) | 93.5% | 13.7% | 72.4% | 73.9% | 63.2% | 62.4% | 87.2% | 80.1% | 58.6% | 53.6% | 83.7% | 82.2% | 67.5% | 75.9% | 68% | -7.12% (active) | 85.8% |  |  | 
Nc1c(C(=O)Nc2ccccc2Cl)sc2nc3c(cc12)CCCCCC3 | 56.3% | 23.3% | -13.3% (active) |  | 38.4% | 14.3% | 58.4% | 34.5% | 25.8% | 9.39% (active) | -20.3% (active) |  | 77.5% | 32.6% |  | 51% | 57.9% | -34.6% (active) | 36.6% | 42%
CN(C)C(=O)c1cc2cnc(Nc3ccc(-c4csc5c(=O)cc(N6CCNCC6)oc45)cc3)nc2n1C1CCCC1 | 29.9% |  | 60.2% | 9.91% (active) | 19.2% | -33% (active) | 64.4% | 27.1% | 19.9% | -15.1% (active) | 20.5% | 24.9% | 10% | 28.5% | 24.6% | -62.9% (active) | 40.7% | -78.6% (active) | 15.2% | 
Cc1csc2ccc(Cl)cc12 | 110% | 106% | 97.7% | 97% | 108% | 96.8% | 102% | 101% | 95.6% | 102% | 69.7% | 99.2% | 96.8% | 107% | 96.2% | 103% | 104% |  |  | 
